Out of some 5,500 compounds screened, about 2,000 (36%) were called active. About 18% were inconclusive and are not listed. No stated cut-off is given here; in the data, active means normalized growth mostly below about 0.91 (no sharp cut-off); inconclusive means no clear call, values can overlap the other calls; inactive means mostly above about 0.92. The list shows a part of the results.
Test: chemical genetic growth profiling, strain panel (AID 1159580);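 further: tested at 20 µM; growth read once vehicle control cultures reached saturation at 30 °C; 1 = growth at the plate median or of vehicle wells; lower values mean less growth of the strain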
Conditions: growth OD

Measured: normalized growth

O=C(O)c1cc2ccccc2c(Cc2c(O)c(C(=O)O)cc3ccccc23)c1O
inactive: S. cerevisiae deletion strains, locus YJR043C, strain POL32, hits give low values 1.01 | S. cerevisiae deletion strains, locus YKL009W, strain mrt4, hits give low values 0.989 | S. cerevisiae deletion strains, locus YKL068W, hits give low values 1.01 | S. cerevisiae deletion strains, locus YKL085W, strain MDH1 (second series), hits give low values 1 | S. cerevisiae deletion strains, locus YKL085W, strain MDH1, hits give low values 1 | S. cerevisiae deletion strains, locus YKL160W, strain elf1, hits give low values 1 | S. cerevisiae deletion strains, locus YKR001C, strain vps1, hits give low values 0.966 | S. cerevisiae deletion strains, locus YKR026C, strain gcn3, hits give low values 0.998 | S. cerevisiae deletion strains, locus YKR091W, strain srl3, hits give low values 1 | S. cerevisiae deletion strains, locus YLL001W, strain dnm1, hits give low values 0.996 | S. cerevisiae deletion strains, locus YLL026W, hits give low values 1 | S. cerevisiae deletion strains, locus YLL041C, strain sdh2, hits give low values 0.992 | S. cerevisiae deletion strains, locus YLR027C, strain aat2, hits give low values 0.999 | S. cerevisiae deletion strains, locus YLR039C, strain RIC1, hits give low values 0.996 | S. cerevisiae deletion strains, locus YLR058C, strain SHM2, hits give low values 1 | S. cerevisiae deletion strains, locus YLR102C, strain apc9, hits give low values 0.994 | S. cerevisiae deletion strains, locus YLR221C, strain rsa3, hits give low values 0.99 | S. cerevisiae deletion strains, locus YLR258W, strain gsy2, hits give low values 0.996 | S. cerevisiae deletion strains, locus YLR262C, strain YPT6 (second series), hits give low values 1.01 | S. cerevisiae deletion strains, locus YLR262C, strain YPT6, hits give low values 1.07 | S. cerevisiae deletion strains, locus YLR268W, strain sec22, hits give low values 0.993 | S. cerevisiae deletion strains, locus YLR320W, strain mms22, hits give low values 0.991 | S. cerevisiae deletion strains, locus YLR330W, strain CHS5, hits give low values 0.996 | S. cerevisiae deletion strains, locus YLR342W, strain FKS1 (second series), hits give low values 0.972 | S. cerevisiae deletion strains, locus YLR342W, strain FKS1, hits give low values 0.998 | S. cerevisiae deletion strains, locus YLR357W, strain rsc2, hits give low values 0.99 | S. cerevisiae deletion strains, locus YLR370C, strain arc18, hits give low values 1.01 | S. cerevisiae deletion strains, locus YLR371W, strain rom2, hits give low values 0.966 | S. cerevisiae deletion strains, locus YLR384C, strain iki3, hits give low values 0.988 | S. cerevisiae deletion strains, locus YLR418C, strain cdc73, hits give low values 0.93 | S. cerevisiae deletion strains, locus YML016C, strain PPZ1, hits give low values 0.978 | S. cerevisiae deletion strains, locus YML032C, strain rad52, hits give low values 0.994 | S. cerevisiae deletion strains, locus YML120C, strain ndi1, hits give low values 1 | S. cerevisiae deletion strains, locus YML124C, strain tub3, hits give low values 0.994 | S. cerevisiae deletion strains, locus YMR058W, strain fet3, hits give low values 1 | S. cerevisiae deletion strains, locus YMR078C, strain ctf18, hits give low values 0.984 | S. cerevisiae deletion strains, locus YMR125W, strain sto1, hits give low values 1 | S. cerevisiae deletion strains, locus YMR129W, hits give low values 0.997 | S. cerevisiae deletion strains, locus YMR205C, strain PFK2, hits give low values 1.01 | S. cerevisiae deletion strains, locus YMR223W, strain ubp8, hits give low values 1 | S. cerevisiae deletion strains, locus YMR231W, strain pep5, hits give low values 1 | S. cerevisiae deletion strains, locus YMR263W, strain SAP30, hits give low values 0.999 | S. cerevisiae deletion strains, locus YMR307W, strain GAS1, hits give low values 1.1 | S. cerevisiae deletion strains, locus YNL067W, strain RPL9B, hits give low values 1.01 | S. cerevisiae deletion strains, locus YNL071W, strain lat1, hits give low values 0.987 | S. cerevisiae deletion strains, locus YNL209W, strain ssb2, hits give low values 1 | S. cerevisiae deletion strains, locus YNL233W, strain BNI4, hits give low values 1.01 | S. cerevisiae deletion strains, locus YNL248C, strain rpa49, hits give low values 0.984 | S. cerevisiae deletion strains, locus YNL250W, strain rad50, hits give low values 1.01 | S. cerevisiae deletion strains, locus YNL271C, strain bni1, hits give low values 1.01 | S. cerevisiae deletion strains, locus YNL298W, strain CLA4, hits give low values 0.983 | S. cerevisiae deletion strains, locus YNL307C, strain MCK1, hits give low values 0.996 | S. cerevisiae deletion strains, locus YNL322C, strain KRE1 (second series), hits give low values 1.02 | S. cerevisiae deletion strains, locus YNR049C, strain mso1, hits give low values 1 | S. cerevisiae deletion strains, locus YNR052C, strain pop2, hits give low values 0.981 | S. cerevisiae deletion strains, locus YOL012C, strain htz1 0.665 | S. cerevisiae deletion strains, locus YOL147C, strain pex11, hits give low values 1 | S. cerevisiae deletion strains, locus YOR001W, strain rrp6, hits give low values 1.01 | S. cerevisiae deletion strains, locus YOR061W, strain CKA2, hits give low values 0.984 | S. cerevisiae deletion strains, locus YOR069W, strain VPS5, hits give low values 0.999 | S. cerevisiae deletion strains, locus YOR070C, strain gyp1, hits give low values 1 | S. cerevisiae deletion strains, locus YOR080W, strain dia2, hits give low values 1 | S. cerevisiae deletion strains, locus YOR083W, strain WHI5, hits give low values 1 | S. cerevisiae deletion strains, locus YOR106W, strain vam3, hits give low values 0.976 | S. cerevisiae deletion strains, locus YOR136W, strain idh2, hits give low values 1 | S. cerevisiae deletion strains, locus YOR144C, strain elg1, hits give low values 0.99 | S. cerevisiae deletion strains, locus YOR184W, strain ser1, hits give low values 0.989 | S. cerevisiae deletion strains, locus YOR231W, strain MKK1, hits give low values 0.875 | S. cerevisiae deletion strains, locus YOR265W, strain rbl2, hits give low values 0.991 | S. cerevisiae deletion strains, locus YOR270C, strain vph1, hits give low values 0.974 | S. cerevisiae deletion strains, locus YOR290C, strain snf2, hits give low values 0.989 | S. cerevisiae deletion strains, locus YOR316C, strain cot1, hits give low values 0.997 | S. cerevisiae deletion strains, locus YPL051W, strain arl3, hits give low values 1.01 | S. cerevisiae deletion strains, locus YPL055C, strain LGE1, hits give low values 1 | S. cerevisiae deletion strains, locus YPL078C, strain atp4, hits give low values 1 | S. cerevisiae deletion strains, locus YPL106C, strain sse1, hits give low values 0.964 | S. cerevisiae deletion strains, locus YPL240C, strain hsp82, hits give low values 0.976 | S. cerevisiae deletion strains, locus YPL256C, strain CLN2, hits give low values 0.905 | S. cerevisiae deletion strains, locus YPR119W, strain clb2, hits give low values 0.988 | S. cerevisiae deletion strains, locus YPR141C, strain kar3, hits give low values 1.02 | S. cerevisiae deletion strains, locus YPR163C, strain tif3, hits give low values 0.995 | S. cerevisiae deletion strains, locus YPR167C, strain met16, hits give low values 0.991 | S. cerevisiae deletion strains, strain wtn01, hits give low values 0.985 | S. cerevisiae strains, strain wild type, hits give low values 1
active: S. cerevisiae deletion strains, locus YJR066W, strain TOR1, hits give low values 0.819 | S. cerevisiae deletion strains, locus YLR113W, strain HOG1, hits give low values 0.847 | S. cerevisiae deletion strains, locus YNL183C, strain NPR1, hits give low values 0.829

Source: PubChem BioAssay AID1159580 (chemical genetic matrix, 2015)
